Assay outcomes as filed in PubChem BioAssay.
uPA surface inh – blocks generation of uPA at the cell surface. cell surface uPA generation assay, qHTS. Potency, µM (top dose mostly 38.3 µM), hits mostly inhibitors. 330,000 compounds, 0.31% hits. AID 540303; active = well fitted inhibition curve with a large enough effect; inconclusive = small, poorly fitted or top-dose-only effect; inactive = no such curve, though single readings can be large or run the other way; tested in mouse RAW 264.7 cells; note: nearly all actives have a fitted effect of over 55% in size
IL-1B inflam inh – inhibitors of inflammasome signaling (IL-1 beta secretion). THP-1 LPS/ATP IL-1B secretion, AlphaLISA, 16 h; hits give low values. activity change, % at 57.5 µM. 360,000 compounds, 4.7% hits. AID 743279; in the data active = activity change below about -50%; inconclusive = mostly about -30% to -49%
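Secreted IL-1B measured by AlphaLISA bead assay after 16 h compound exposure of THP-1 cells; compounds (final up to 57.5 uM) added 1 h before LPS (250 ng/mL) and ATP (1.25 mM) stimulation; lower signal means less secretion.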
HT1080NT lethal – kills 2HG-producing HT-1080-NT fibrosarcoma cells. HT-1080-NT fibrosarcoma viability, CellTiter-Glo ATP luminescence, 48 h. Potency, µM (highest dose often 46.1 µM), usual class: cytotoxic. 360,000 compounds, 1.6% hits. AID 686970;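 note: NT is the 2HG producing partner of a matched IDH1 knockdown line; nearly all actives have a fitted effect of over 55% in size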
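Viability of the 2HG-overproducing fibrosarcoma line after 48 hours of compound exposure at 37 degrees C was determined by luminescence with CellTiter-Glo, and concentration-effect curves were then fitted and categorized.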
DT40 TDP1 no CPT – qHTS for Inhibitors of human tyrosyl-DNA phosphodiesterase 1 (TDP1): qHTS in cells in absence of CPT; DT40 Tdp1-/- hTDP1 cells, no CPT, ATP luminescence, 48 h; Potency, µM (doses to about 46.2 µM), usual class: inhibitors; 420,000 compounds, 15% hits; note: nearly all actives have a fitted effect of over 55% in size
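DT40 Tdp1-/-;hTDP1 cells, no CPT (DMSO vehicle only), 400 cells/well; compounds pin-transferred; ≥48 hr, 37 °C; CellTiter-Glo 30 min RT dark, luminescence read.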
HT1080 IDH1KD tx – HT-1080 IDH1 knockdown cell toxicity (counter line). HT-1080 IDH1 knockdown viability, ATP luminescence, 48 h. 360,000 compounds, 2% hits. Potency, µM (series often up to 46.1 µM), hits mostly cytotoxic
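After a 2 h attachment period, IDH1KD HT-1080 cells took pin-transferred compound for 48 h at 37 °C; ATP-based luminescence after 10 min room-temperature reagent incubation reported viability.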
TDP1 cell CPT – growth inhibition of DT40 Tdp1-/-;hTDP1 cells with camptothecin (screen for TDP1 inhibitors). chicken DT40 Tdp1-/-;hTDP1 cells + 20 nM CPT, ATP luminescence, 48 h. Potency, µM (doses to about 46.2 µM), actives largely listed as inhibitors. 420,000 compounds, 12% hits. AID 686979; note: nearly all actives have a fitted effect of over 55% in size
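Chicken DT40 Tdp1-/- cells complemented with human TDP1, 400 cells/well, exposed to compounds plus 20 nM camptothecin for at least 48 h at 37 C; viability read as ATP content by CellTiter-Glo luminescence.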
Hits are given with their value; – = inactive; ? = inconclusive; · = no result given; [ ] = dose if it differs, or a comment. This is a sample that favours compounds with a hit; in the whole collection about 19% have one here. Unless noted, calls come from the whole dose curve; as a rule, active = well fitted curve in the direction sought with a large enough effect; inconclusive = small, poorly fitted or top-dose-only effect, or another doubt; inactive = no such curve, though single readings can be large; an effect the other way counts as inactive or inconclusive.

SMILES	uPA surface inh	IL-1B inflam inh	HT1080NT lethal	DT40 TDP1 no CPT	HT1080 IDH1KD tx	TDP1 cell CPT
CCC(=O)N1c2ccccc2CC1C(=O)NCc1cccc(C)c1 (stereo not drawn)	·	·	·	–	·	–
CC(C)c1nc(SCC(=O)N2c3ccccc3CC2C)c2ccccc2n1 (stereo not drawn)	–	-99.0	?	?	–	?
CC(C1CCN(Cc2cn(C)nc2-c2cccc(Cl)c2)CC1)N1CCOCC1 (stereo not drawn)	–	–	–	?	–	?
Cc1cc(C)cc(Oc2ccccc2/C=N\O)c1	–	–	–	–	–	–
O=C(O)c1cc(O)ccc1N=Nc1ccccc1	–	?	–	16µM	–	?
CC1CCC(=C(C#N)c2nc(-c3cc4ccccc4oc3=O)cs2)CC1 (stereo not drawn)	–	–	–	21µM	–	?
CC(C)OCCCNC(=O)CN1C(=O)c2cccc3cccc1c23	–	–	–	–	–	–
CCOC(=O)c1nnc(-c2ccc(C)cc2)nc1Sc1ccc(Cl)cc1	–	–	–	8.2µM	–	8.2µM
O=C(NCc1ccco1)c1cc(-c2ccncc2)nc2ccccc12	·	–	–	–	–	–
COc1ccccc1-c1nccc(NCc2cccnc2)n1	·	·	·	–	·	–
CCN1C(N(C)C)=NC[C@@H]1Cc1ccccc1	–	–	–	–	–	–
Cc1cc2ncn(S(=O)(=O)c3ccc(F)cc3)c2cc1C	–	–	–	–	–	–
Cc1ccc(NC2(c3ccccc3)C(=O)c3ccccc3C2=O)cc1F	·	·	·	–	·	–
COc1ccc(N2CCN(C(CNC(=O)c3c(F)cccc3F)c3ccc4c(c3)OCO4)CC2)cc1 (stereo not drawn)	·	·	·	16µM	·	?
COC(=O)C1C2C=CC3(CN(CCc4ccccc4)C(=O)C13)O2 (stereo not drawn)	–	–	–	–	–	–
CCSc1nc2n(n1)C(c1ccc(C(=O)O)cc1)C(C(=O)Nc1ccccc1C)=C(C)N2 (stereo not drawn)	·	·	·	–	·	–
COc1cccc(-n2c(SCC(N)=O)nc3c([nH]c4ccccc43)c2=O)c1	–	–	–	16µM	–	18µM
CC(C)S(=O)(=O)c1csc(NC(=O)Nc2ccc(Cl)cc2)c1	–	?	–	11.6µM	–	7.31µM
O=C(NCCO)c1cc(-c2cc(C(=O)NCCO)c3ccccc3n2)nc2ccccc12	–	–	–	–	–	–
CCSc1nc(-c2ccco2)ccc1C#N	–	–	–	?	–	23µM
Cc1ccc2nsnc2c1NC(=O)c1ccc([N+](=O)[O-])o1	–	-92	–	23µM	?	?
NC(=O)CN1C(=O)C(O)(CC(=O)/C=C\c2ccc3c(c2)OCO3)c2ccccc21 (stereo not drawn)	–	-88	?	?	?	–
Oc1ccc(Cl)cc1-c1cc(-c2ccccc2Cl)[nH]n1	–	–	–	–	–	–
Cn1c(N)c(C(=O)COC(=O)/C=C/c2ccc(Cl)cc2)c(=O)n(C)c1=O	–	–	–	?	–	?
Cc1noc2ncnc(Oc3ccc4ccccc4c3)c12	–	?	–	–	–	–
SMILES	uPA surface inh	IL-1B inflam inh	HT1080NT lethal	DT40 TDP1 no CPT	HT1080 IDH1KD tx	TDP1 cell CPT
O=C(Nc1ccc(F)cc1)Nc1ccc2snnc2c1	·	·	·	6.5µM	·	3.7µM
O=C1CN(C(=O)c2ccccc2F)C(c2ccc(F)cc2)c2cc(Br)ccc2N1 (stereo not drawn)	–	–	–	–	–	–
CC(C)c1ccc(CNc2cc(N3CCCC3)ccc2[N+](=O)[O-])cc1	–	?	?	?	–	18.4µM
O=C(N/N=C/c1c(O)n(Cc2ccccc2)c(=O)c2ccccc12)c1cccnc1	–	–	13µM	9.2µM	14.6µM	?
Cc1ncc2c(c1CNC(=O)c1ccc3c(c1)OCO3)CCN(C(=O)c1cc3ccccc3o1)C2	·	·	·	?	·	–[9.04 µM]
CCOC(=O)C1CCC(CN(Cc2ccc(OC)cc2)S(=O)(=O)c2ccc(F)c(C(=O)Nc3cc(Cl)ccc3OC)c2)CC1 (stereo not drawn)	·	·	·	–	·	–
CCCCN(C)CCNC(=O)c1nn(-c2ccc(OC)cc2)c(=O)c2c1c1ccccc1n2C	–	–	–	18.4µM	–	?
COc1cc(-c2coc3c(C(=O)NCc4ccncc4)cccc23)ccc1O	·	-67	–	–	–	–
CCN(CC(=O)NCc1cccs1)C(=O)c1ccc(-c2ccccc2F)o1	–	–	–	18µM	–	?
CCOc1ccc(S(=O)(=O)n2cnc3cc(C)c(C)cc32)cc1	?	–	?	8.2µM	?	?
Cn1c(/C(C#N)=C(\O)COc2ccc3ccccc3c2)nc2ccccc21	–	–	–	26µM	–	?
O=[N+]([O-])c1cccc(NNS(=O)(=O)c2ccccc2F)c1	–	–	?	?	5.8µM	?
Cc1ccc(CNC(=O)COC(=O)c2cc3c(s2)CCC(C)C3)cc1 (stereo not drawn)	–	–	?	?	?	21µM
COc1ccc(NC(=O)c2csc3c2CCCCC3)c(OC)c1	–	-175	–	?	–	–
Cc1ccc(CSC2=NCCN2S(=O)(=O)c2ccc(C)cc2)cc1	·	–	–	?	–	23µM
CCCNc1nc(Nc2ccc(C)c(Cl)c2)c2cnn(C)c2n1	–	–	?	23µM	–	16µM
Clc1cncc(Cl)c1NNc1c2ccccc2nc2ccccc12	–	–	–	?	–	?
Cc1cccc(-c2nnn3c2nc(NCc2ccccc2)c2ccccc23)c1	·	·	·	21µM	·	?
CCn1cc2nc(SCC(=O)Nc3ccc(C)cc3)n(Cc3ccc(C)cc3)c(=O)c2n1	·	·	·	13µM	·	21µM
CC1(c2ccccc2)NC(=O)N(CC(=O)N2CCN(S(=O)(=O)c3cccc(C(F)(F)F)c3)CC2)C1=O (stereo not drawn)	?	–	–	–	–	–
CCOCCCNC(=O)c1ccc(Cn2c(=S)[nH]c3c([nH]c4ccc(OC)cc43)c2=O)cc1	–	–	–	–	–	–
